The term viability denotes a read-out of living cells in per cent, often relative to untreated cells.

Here are results for 20 molecules from PubChem BioAssay (NCATS).

Experiment [1] is described as follows: BET inhibitor-based combinations targeting novel dependencies in MECOM-rearranged (r) AML: SET-2 cell line (AID 2202231). Further: nearly all actives have a fitted effect of over 35% in size.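 On viability: plate controls were DMSO treated cells for no effect and wells without cells for full effect.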 The settings on record: SET-2 AML cells viability, CellTiter-Glo luminescence, 48 h; viability: hits give low values, concentration not given here. The essentials:
(§1)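 A 48 hr incubation preceded viability reading by CellTiter-Glo, with 15 min room-temperature development. Dose series had 11 points; normalization used DMSO and empty wells; AUC was computed and mean-centered per line as Z-AUC.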
For orientation: Cellular ATP, detected with luciferase, serves as a proxy for viable cell number.

Experiment [2] is described as follows: BET inhibitor-based combinations targeting novel dependencies in MECOM-rearranged (r) AML: OCI-AML3 cell line (AID 2202232). Further: nearly all actives have a fitted effect of over 35% in size.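 On viability (% of control): series mostly up to about 46 µM; plate controls were DMSO vehicle wells for no effect and wells without cells for full effect.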 The settings on record: Potency: OCI-AML3 viability. The method in brief:
as §1

Experiment [3] is described as follows: BET inhibitor-based combinations targeting novel dependencies in MECOM-rearranged (r) AML: MV-4-11 cell line (AID 2202233). Further: nearly all actives have a fitted effect of over 45% in size.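 On viability, % of control: plate controls were DMSO for no effect and blank wells for full effect.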 The method in brief: (§2)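 Each compound is tested in an 11-point concentration series against 500 seeded cells/well for 48 hr. The luminescent viability signal is normalized to DMSO and blank wells, then reduced to AUC and a cell-line-centred Z-AUC.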

Experiment [4] is described as follows: BET inhibitor-based combinations targeting novel dependencies in MECOM-rearranged (r) AML: HNT-34 cell line (AID 2202234). Further: nearly all actives have a fitted effect of over 35% in size.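 On viability (% of control): plate controls were vehicle wells for no effect and cell-free wells for full effect.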 The essentials: as §2
Experiment [5] can be described thus: BET inhibitor-based combinations targeting novel dependencies in MECOM-rearranged (r) AML: UCSD-AML1 cell line (AID 2202235). Further: nearly all actives have a fitted effect of over 40% in size.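 On viability (% of control): series mostly up to about 46 µM; plate controls were DMSO vehicle wells for no effect and blank wells for full effect.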 The method in brief: as §2
Experiment [6] is described as follows: BET inhibitor-based combinations targeting novel dependencies in MECOM-rearranged (r) AML: AML-194 cell line (AID 2202237; further: nearly all actives have a fitted effect of over 40% in size;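 on viability (% of control): plate controls were vehicle wells for no effect and wells without cells for full effect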). The essentials:
as §1

The nature of experiment [7]: BET inhibitor-based combinations targeting novel dependencies in MECOM-rearranged (r) AML: AML-191 cell line (AID 2202236; further: nearly all actives have a fitted effect of over 35% in size;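 on viability (% of control): plate controls were vehicle wells for no effect and wells without cells for full effect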). The essentials:
as §1

Several values for one entry are separate records, joined by “and”; a condition that tells them apart may be missing. Identical values can stand only once. Records with an inconclusive call do not appear. A number with no mark means an inactive call. Activity calls are given as the source filed them. The call rests on the fitted dose curve; in most records, active means well fitted curve in the direction sought with a large enough effect; inconclusive means small, poorly fitted or top-dose-only effect, or another doubt; inactive means no such curve, though single readings can be large; an effect the other way counts as inactive or inconclusive.
Potency means the concentration at half of the fitted maximal effect.

On to `C=CC(=O)Nc1cccc(C)c1Nc1ncc2cc(-c3c(Cl)c(OC)cc(OC)c3Cl)ccc2n1`, for which the Potency in experiment [1] was 14.8 µM (active); in experiment [2], 10.5 µM (active); in experiment [3] it was 4.17 µM (active); in experiment [4], 8.33 µM (active); in experiment [5] it was 5.25 µM (active); in experiment [6] it was 11.8 µM (active).
With `CCOCOC[C@H](C[C@H](C)C(=O)NO)NC(=O)c1ccc(Oc2ccccc2)cc1`, the viability in experiment [1] is 117%. The Potency in experiment [2] is 23.5 µM (active); in experiment [4], 26.3 µM (active). In addition, the Potency entry in experiment [3], in experiment [5] and in experiment [6] was “inactive” in each case.
Take `COc1cc(OC)c(/C=C/S(=O)(=O)Cc2ccc(OC)c(OP(=O)(O)O)c2)c(OC)c1`: the Potency is 0.132 µM (active) in experiment [1]; 0.118 µM (active) in experiment [2]; 0.132 µM (active) in experiment [3]; 0.105 µM (active) in experiment [4]; 0.118 µM (active) in experiment [5]; 0.118 µM (active) in experiment [7]. In addition, the Potency in experiment [6] was 0.118 µM (active).
In the case of `CC1(N)CCN(c2cnc(-c3cccc(Cl)c3Cl)c(N)n2)CC1`, the viability in experiment [1] is 110%. The Potency entry in experiment [2], in experiment [4], in experiment [5], in experiment [7] and in experiment [6] was “inactive” in each case. Besides, the Potency in experiment [3] is 2.88 µM (active).
Regarding `Cc1c(F)cccc1NC(=O)Nc1ccc(Cl)c(S(=O)(=O)[C@H]2CCCNC2)c1O`, the viability in experiment [1] was 112%. The Potency result in experiment [2], in experiment [3], in experiment [4], in experiment [5], in experiment [7] and in experiment [6] was “inactive” each time.
Regarding `CN(CCOc1ccc(C[C@H](Nc2ccccc2C(=O)c2ccccc2)C(=O)O)cc1)c1ccccn1`, in experiment [1], the viability was 94.3% and 95.3%. Moreover, the Potency entry in experiment [2], in experiment [3], in experiment [4], in experiment [5] and in experiment [6] was “inactive” each time.
For `CCCNC(=O)c1cn2ncnc(Nc3cc(C(=O)NC4CC4)ccc3C)c2c1C`, the viability in experiment [1] was 99.9%. The Potency result in experiment [2], in experiment [3], in experiment [4] and in experiment [6] was “inactive” in each case.
Consider `O=[N+]([O-])c1ccc(O)c2ncccc12`, for which the Potency in experiment [1] is 16.6 µM (active); in experiment [2] it was 14.8 µM (active); in experiment [3], 13.2 µM (active); in experiment [4], 7.42 µM (active); in experiment [7], 8.33 µM (active); in experiment [6], 9.34 µM (active).
As to `COc1cc(=C2C=c3ccccc3=N2)[nH]/c1=C/c1[nH]c(C)cc1C`, the Potency was 4.17 µM (active) in experiment [1]; 2.63 µM (active) in experiment [2]; 2.35 µM (active) in experiment [3]; 3.72 µM (active) in experiment [4]; 2.35 µM (active) in experiment [7]; 5.9 µM (active) in experiment [6].
As to `COc1cc(N2CCN(C)CC2)ccc1Nc1ncc2c(n1)N(C)c1ccccc1C(=O)N2C`, the Potency in experiment [1] is 16.6 µM (active); in experiment [2], 2.35 µM (active); in experiment [3] it was 1.32 µM (active); in experiment [4], 16.6 µM (active); in experiment [7], 18.6 µM (active); in experiment [6] it was 20.9 µM (active).
Take `CCNCCc1ccc(CN(CC)c2cc(OC)ccc2[C@@H]2CCc3cc(O)ccc3C2)cc1`: the Potency in experiment [1] was 9.34 µM (active); in experiment [2], 6.61 µM (active); in experiment [3], 5.9 µM (active); in experiment [4], 8.33 µM (active); in experiment [7], 7.42 µM (active); in experiment [6] it was 8.33 µM (active).
On to `CC(C)Cc1ccc([C@@H](C)C(=O)NS(C)(=O)=O)cc1`, for which the viability in experiment [1] is 112%. In addition, the Potency entry in experiment [2], in experiment [3], in experiment [4], in experiment [7] and in experiment [6] was “inactive” throughout.
Take `O=C(/C=C/c1ccc(/C=C/C(=O)Nc2ccc(C3=NCCN3)cc2)cc1)Nc1ccc(C2=NCCN2)cc1`: the viability in experiment [1] was 113%. In addition, the viability (% of control) was 117% [at 5.12 µM] in experiment [2], 109% [at 5.12 µM] in experiment [4], 109% [at 5.12 µM] in experiment [7] and 108% [at 5.12 µM] in experiment [6]. Besides, the viability, % of control in experiment [3] is 112% [at 5.12 µM].
With `O=S(=O)(Nc1ccc(-c2cccnc2)c2cccnc12)c1cccc(C(F)(F)F)c1`, the Potency was 10.5 µM (active) in experiment [1]; 7.42 µM (active) in experiment [2]; 7.42 µM (active) in experiment [3]; 4.17 µM (active) in experiment [4]; 5.9 µM (active) in experiment [7]; 7.42 µM (active) in experiment [6].
Consider `N#C/C(=C1/Nc2ccccc2S1)c1ccnc(OCc2ccc(CN3CCOCC3)cc2)n1`, for which the Potency is 20.9 µM (active) in experiment [1]; 14.8 µM (active) in experiment [2]; 16.6 µM (active) in experiment [3]; 16.6 µM (active) in experiment [4]; 20.9 µM (active) in experiment [6].
Regarding `O=C1NC(=O)/C(=C/c2ccc3nccc(-c4ccncc4)c3c2)S1`, the Potency in experiment [1] was 14.8 µM (active); in experiment [2] it was 1.05 µM (active); in experiment [3], 0.833 µM (active); in experiment [4], 1.05 µM (active); in experiment [7], 0.934 µM (active).
Consider `C=CC(=O)N1CC[C@@H](Oc2nc(Nc3ccc(N4CCC(N5CCN(C)CC5)CC4)cc3)c(C(N)=O)nc2CC)C1`, for which the Potency in experiment [1] was 10.2 µM (active); in experiment [2], 4.56 µM (active); in experiment [3], 0.102 µM (active); in experiment [4], 7.23 µM (active); in experiment [7] it was 4.07 µM (active); in experiment [6], 6.45 µM (active).
Consider `NC(CO)(CO)CCc1ccc(Sc2cccc(OCc3ccccc3)c2)cc1Cl`, for which the Potency in experiment [1] is 18.6 µM (active); in experiment [2] it was 9.34 µM (active); in experiment [3] it was 10.5 µM (active); in experiment [4] it was 18.6 µM (active); in experiment [7], 10.5 µM (active); in experiment [6], 9.34 µM (active).
Regarding `CCS(=O)(=O)Nc1ccc(Oc2ccc(F)cc2F)c(-c2cn(C)c(=O)c3[nH]ccc23)c1`, the Potency in experiment [1] is 0.0525 µM (active); in experiment [2], 0.0118 µM (active); in experiment [3], 0.0083 µM (active); in experiment [4], 0.0742 µM (active); in experiment [5], 0.132 µM (active); in experiment [6] it was 0.0833 µM (active).
For `CNCCn1c(=O)c2cc(OC)c(OC)cc2c2cnc3cc4c(cc3c21)OCO4`, the Potency in experiment [1] was 0.0241 µM (active); in experiment [2] it was 0.0215 µM (active); in experiment [3], 0.0152 µM (active); in experiment [4], 0.0121 µM (active); in experiment [7], 0.0241 µM (active); in experiment [6] it was 0.0241 µM (active).
